Screening data deposited in PubChem by several laboratories.
The entries come from a sample that favours hits as a whole.
D1 mod – allosteric modulators of human D1 dopamine receptor; HEK293 D1, CRE-luciferase, dopamine EC30 potentiation; actives deviate in either direction; B-score at 10 µM; actives 5.9% (n = 58,000);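 active = luminescence count or its row- and column-corrected plate score outside the 99.7% band of the plate's sample wells, on either side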
DAT uptake mod – changed human dopamine transporter uptake under cocaine IC80 | Q01959 | LLC-PK1 hDAT cells, [14C]-dopamine uptake with cocaine IC80; actives deviate in either direction | B-score at 10 µM | actives 1.3% (n = 110,000) | AID 449768;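 active = Z score or B-score, a plate-position-corrected score, falls beyond the plate's 99.7% confidence bounds, in either direction; inactive = both scores lie inside the 99.7% bounds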;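 also: scored against the spread of the other compound wells on the same plate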
CD11b adhes enh – CD11b/CD18-fibrinogen binding enhancement | P05107+P11215 | K562 CD11b/CD18 adhesion to fibrinogen, ATPlite luminescence | activation, % at 10 µM | actives 0.07% (n = 93,000);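 active = 10 µM primary screen giving 50% or more activity, confirmed by 40% or more on retest at that dose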
Target sequence (P05107 whole entry, looked up, other chains not shown): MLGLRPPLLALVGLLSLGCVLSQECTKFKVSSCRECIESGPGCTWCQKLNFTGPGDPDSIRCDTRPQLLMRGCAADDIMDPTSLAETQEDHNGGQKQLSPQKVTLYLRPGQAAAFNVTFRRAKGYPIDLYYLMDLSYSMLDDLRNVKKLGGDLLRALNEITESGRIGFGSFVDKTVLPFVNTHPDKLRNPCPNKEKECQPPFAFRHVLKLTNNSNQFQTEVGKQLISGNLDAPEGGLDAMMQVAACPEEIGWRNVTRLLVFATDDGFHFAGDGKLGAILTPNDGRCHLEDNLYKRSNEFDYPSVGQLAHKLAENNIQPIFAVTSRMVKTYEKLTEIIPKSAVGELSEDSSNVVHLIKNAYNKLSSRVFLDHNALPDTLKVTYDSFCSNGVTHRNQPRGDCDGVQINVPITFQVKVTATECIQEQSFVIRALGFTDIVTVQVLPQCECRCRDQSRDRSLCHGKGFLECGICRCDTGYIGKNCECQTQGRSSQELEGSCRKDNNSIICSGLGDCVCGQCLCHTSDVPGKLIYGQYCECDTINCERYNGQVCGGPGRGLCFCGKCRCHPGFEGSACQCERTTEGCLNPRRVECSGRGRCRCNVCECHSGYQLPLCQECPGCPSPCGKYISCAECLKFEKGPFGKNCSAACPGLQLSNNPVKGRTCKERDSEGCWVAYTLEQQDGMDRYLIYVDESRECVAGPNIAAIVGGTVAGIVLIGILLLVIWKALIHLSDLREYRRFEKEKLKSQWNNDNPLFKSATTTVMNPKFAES
FAK blocker – inhibitors of human focal adhesion kinase; inhibition, %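 (tested at 7 µM)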; AID 727; biochemical FAK kinase activity assay; actives 0.84% (n = 97,000); Q05397; in the data active = inhibition above about 19%;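 also: 0% = DMSO and 100% = reference compound high control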
PTK2B oligo ant – blocks oligomerization of human Pyk2 in cells. Q14289. Q293 cells, Pyk2 FERM NanoBiT luminescence; active compounds read low. z-score (the deposit names both 25 µM and 10 µM). actives 0.83% (n = 99,000). AID 1347419;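 active = Z-score of -3 or lower, scaled per plate to the spread of control and sample wells; inactive = z-score above -3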;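 also: negative z-score means lost luminescence so less FERM oligomerization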
CD11b adhes inh – blocks human CD11b/CD18 adhesion to fibrinogen | K562 CD11b/CD18 adhesion to fibrinogen, ATPlite luminescence; Mn2+ added to activate the integrin | actives 0.54% (n = 93,000) | inhibition, % at 10 µM;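 active = primary inhibition of 50% or more at 10 µM, then 40% or more on retest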
D1 PAM confirm – D1 receptor (human) allosteric modulation, confirmed. shares compounds with D1 mod. HEK293 D1 CRE-luciferase, dopamine EC30 potentiation; active compounds read high. luminescence at 10 µM. actives 88% (n = 2,200);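 active = luminescence in either of two replicates above the same-plate mean plus 3 SD of the low-dose dopamine control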
D1 no dopamine – D1 (human) signaling in absence of dopamine; shares compounds with D1 mod; HEK293 D1 CRE-luciferase, luminescence, no dopamine; active compounds read high; luminescence at 10 µM; actives 0.8% (n = 1,900); AID 646; in the data active = luminescence above about 3900
Isoprot counter – alters isoproterenol CRE-luciferase response in HEK293 cells | AID 647 | shares compounds with D1 mod | calls only at 10 µM | actives 63% (n = 2,200) | HEK293 D1 CRE-luciferase, isoproterenol EC30 counter-screen;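 active = luminescence in either replicate above plate mean of wells with a partly effective reference agonist dose plus 3 SD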;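 also: isoproterenol raises cAMP through native beta-adrenoceptor Gs so signal bypasses D1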
* hit, by the source's call; i = inactive; x = no result shown; + = active, no number.

SMILES	D1 mod	DAT uptake mod	CD11b adhes enh	FAK blocker	PTK2B oligo ant	CD11b adhes inh	D1 PAM confirm	D1 no dopamine	Isoprot counter
CCC(C)NC(=O)CSc1nnc(-c2cc(-c3cccs3)nc3ccccc23)o1 (configuration not stated)	x	-0.6	-4	1	-1.2	13	x	x	x
COc1ccc(OCc2nnc3n2N=C(c2ccc(OC)cc2)CS3)cc1	9.7*	2.2	6	-3	x	-7	13236*	x	+
CCOc1ccc(Cc2nnc(N)s2)cc1OCC	11*	-0.72	x	1	-0.04	x	18204*	1736	+
CCSc1nc2c(c(=O)n1Cc1ccccc1)SC(C)C2 (configuration not stated)	3.4*	0.57	1	5	-1.4	-19	11532*	1552	i
CCCSc1nnc2n(-c3ccccc3OC)c(=O)c3c4c(sc3n12)CCC4	x	1.2	10	0	0.7	-2	x	x	x
Nc1nc(Cl)nc2c1ncn2[C@H]1C[C@H](O)[C@@H](CO)O1	7.5*	0.3	x	x	x	x	10544*	1496	+
O=C(Cn1c(=O)n(Cc2ccccc2)c(=O)c2ccccc21)NCc1ccco1	x	0.13	-1	-1	-1.3	-10	x	x	x
COc1ccc(CCNC(=O)c2cnn3cccnc23)cc1OC	13*	0.28	0	1	0.13	-52	14608*	1264	+
CCC(=O)n1nc(-c2cccnc2)nc1NCc1ccc(OC)cc1	11*	0.026	-3	2	0.74	-12	7416*	1672	i
Cc1cc(Br)cn2ccnc12	x	x	6	3	-0.01	0	x	x	x
COC(C)(C)c1cc(C(C)(C)C)nc(N)n1	3.1*	-0.02	4	-4	0.1	-18	10892*	x	+
C=CCSc1nc2c(c(=O)[nH]c(=O)n2C)n1C(C)C	9.5*	-0.29	0	7	1.2	-30	11684*	1520	+
O=C(NC(=S)N1CCN(Cc2ccc3c(c2)OCO3)CC1)c1ccc(Cl)cc1	x	x	0	x	x	9	x	x	x
Cc1cc(NC(=O)CSc2ccc(-c3ccccc3)nn2)no1	x	x	x	-2	2.2	x	x	x	x
Nc1nc(-c2ccco2)nc(N2CCCCC2)n1	10*	-0.55	-3	3	2.4	51	14860*	x	+
N#Cc1sc2nc3c(c(-c4ccco4)c2c1N)CCCC3	9.6*	0.37	-2	12	0.4	-9	12060*	1392	+
CCOC(=O)C1=C(N)OC2=C(C(=O)CCC2)C1c1ccccc1OCC (configuration not stated)	0.032	-0.49	-3	-1	-0.37	-8	x	x	x
O=C(c1coc2ccc(O)c(CN3CCOCC3)c12)C1CC1	0.054	0.13	-2	1	-0.23	-11	x	x	x
O=c1[nH]cnc2scc(-c3ccccc3)c12	x	-0.36	-3	-3	0	-4	x	x	x
COc1cccc(-n2nnc3c(=O)n(CC(=O)NC4CCCC4)cnc32)c1	4.4*	-0.52	2	-1	-0.36	-8	8080	1872	i
O=C1c2ccccc2C(Nc2ccc3c(c2)OCO3)N1Cc1ccc2c(c1)OCO2 (configuration not stated)	4.1*	-0.031	62	3	x	1	9888*	1436	+
OCCn1nc2c3ccccc3nc-2n(-c2ccccc2)c1=S	5.9*	-7.2*	0	0	0.55	8	7812*	1556	i
Cc1c(NC(=O)c2n[nH]c(=O)c3ccccc23)c(=O)n(-c2ccccc2)n1C	x	-0.43	1	-2	1.3	-3	x	x	x
CCOC(=O)C1=C(C)N(CCCC(=O)NCc2ccc3c(c2)OCO3)C(=O)NC1c1ccc(Br)cc1 (configuration not stated)	x	0.057	x	x	x	x	x	x	x
